The text below walks through data of PubChem BioAssay (EPA / NIEHS).

Read-out in experiment [1]: TIMP metallopeptidase inhibitor 1 (TIMP1), TIMP1 (gene 7076)
As to the kind of experiment: BSK_hDFCGF_TIMP1: BioMAP Diversity Plus: hDFCGF Assay for TIMP metallopeptidase inhibitor 1 (TIMP1) Biomarker Activity (AID 2283062). The conditions noted are these: primary human foreskin fibroblasts; actives raise or lower the signal. An outline of the steps: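 Fibroblasts from human foreskin are treated with test chemical and harvested at 24 h. TIMP-1 is quantified by ELISA, and gain or loss of signal is scored against DMSO.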

Read-out in experiment [2]: Monokine induced gamma interferon (MIG), CXCL9 (gene 4283)
Nature of the experiment: BSK_hDFCGF_MIG: BioMAP Diversity Plus: hDFCGF Assay for Monokine induced gamma interferon (MIG) Biomarker Activity (AID 2283063). The conditions noted are these: primary human foreskin fibroblasts; actives raise or lower the signal. An outline of the steps:
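MIG signal, determined by ELISA, reflects 24 h chemical exposure of human skin primary fibroblasts. DMSO serves as negative control and baseline.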

Read-out in experiment [3]: Matrix Metallopeptidase 1 (MMP1), MMP1 (gene 4312)
Nature of the experiment: BSK_hDFCGF_MMP1: BioMAP Diversity Plus: hDFCGF Assay for Matrix Metallopeptidase 1 (MMP1) Biomarker Activity (AID 2283064). The conditions noted are these: primary human foreskin fibroblasts; actives raise or lower the signal. A digest of the protocol:
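ELISA read-out of MMP1 from human foreskin fibroblasts (primary skin cells), 24 h post-dose. Gain or loss of signal was fitted bidirectionally versus DMSO negative control; cytotoxicity was checked by SRB in parallel cultures.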

Read-out in experiment [4]: Vascular cell adhesion molecule 1 (VCAM1), VCAM1 (gene 7412)
As to the kind of experiment: BSK_hDFCGF_VCAM1: BioMAP Diversity Plus: hDFCGF Assay for Vascular cell adhesion molecule 1 (VCAM1) Biomarker Activity (AID 2283065).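 On AC50: VCAM-1 protein level quantified by ELISA after 24 h chemical exposure.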 The conditions noted are these: primary human foreskin fibroblasts; actives raise or lower the signal. An outline of the steps: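 Cells are dosed, cultured for 24 h, then VCAM-1 is quantified by ELISA; signal increases and decreases are both fitted relative to DMSO.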

Read-out in experiment [5]: Intercellular Adhesion Molecule 1 (ICAM1), ICAM1 (gene 3383)
Nature of the experiment: BSK_KF3CT_ICAM1: BioMAP Diversity Plus: KF3CT Assay for Intercellular Adhesion Molecule 1 (ICAM1) Biomarker Activity (AID 2283067). The conditions noted are these: primary human keratinocytes with fibroblasts; actives raise or lower the signal. An outline of the steps: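 Dose the keratinocyte/fibroblast co-culture, wait 24 h, measure ICAM-1 by ELISA, then fit increases or decreases against DMSO. Cytotoxicity is checked in parallel cultures by SRB total-protein staining.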

Read-out in experiment [6]: Interferon-gamma inducible Protein 10 (IP10), CXCL10 (gene 3627)
As to the kind of experiment: BSK_KF3CT_IP10: BioMAP Diversity Plus: KF3CT Assay for Interferon-gamma inducible Protein 10 (IP10) Biomarker Activity (AID 2283068). The settings on record: primary human keratinocytes with fibroblasts; actives raise or lower the signal. An outline of the steps:
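ELISA read-out of IP-10 after 24 h chemical dosing of human skin primary co-culture (keratinocytes, foreskin fibroblasts). Gain or loss of signal relative to DMSO, bidirectional curve fit.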

Experiment [7] in a line: BSK_KF3CT_SRB: Viability Assessment in the BioMAP Diversity Plus: KF3CT Assay (AID 2283069). The conditions noted are these: primary human keratinocytes with fibroblasts. A digest of the protocol:
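SRB read-out at 560 nm (0.1% stain, TCA-fixed cells) gauges overt cytotoxicity in a human skin keratinocyte–fibroblast co-culture 24 h post-dosing. Signal change was fitted bidirectionally relative to DMSO control.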

Read-out in experiment [8]: Interleukin-1 alpha (IL1a), IL1A (gene 3552)
As to the kind of experiment: BSK_KF3CT_IL1a: BioMAP Diversity Plus: KF3CT Assay for Interleukin-1 alpha (IL1a) Biomarker Activity (AID 2283070). The conditions noted are these: primary human keratinocytes with fibroblasts; actives raise or lower the signal. An outline of the steps:
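Primary skin co-culture (keratinocytes, foreskin fibroblasts), 24 h exposure; ELISA for IL-1a; bidirectional curve fit vs DMSO.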

Read-out in experiment [9]: TIMP metallopeptidase inhibitor 2 (TIMP2), TIMP2 (gene 7077)
As to the kind of experiment: BSK_KF3CT_TIMP2: BioMAP Diversity Plus: KF3CT Assay for TIMP metallopeptidase inhibitor 2 (TIMP2) Biomarker Activity (AID 2283071). The settings on record: primary human keratinocytes with fibroblasts; actives raise or lower the signal. An outline of the steps:
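Measurements come from ELISA detection of TIMP-2 at 24 hours in a dosed human keratinocyte and foreskin fibroblast co-culture. DMSO serves as negative control and baseline.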

Read-out in experiment [10]: Transforming growth factor beta 1 (TGFb1), TGFB1 (gene 7040)
Nature of the experiment: BSK_KF3CT_TGFb1: BioMAP Diversity Plus: KF3CT Assay for Transforming growth factor beta 1 (TGFb1) Biomarker Activity (AID 2283072). The settings on record: primary human keratinocytes with fibroblasts; actives raise or lower the signal. An outline of the steps:
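TGF-b1 ELISA on a 24 h dosed co-culture of human keratinocytes and foreskin fibroblasts; cytotoxicity tracked in parallel cultures by SRB staining.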

Read-out in experiment [11]: C-C motif chemokine 2 (Homo sapiens) (UniProt P13500)
Nature of the experiment: BSK_KF3CT_MCP1: BioMAP Diversity Plus: KF3CT Assay for Monocyte Chemoattractant Protein 1 (MCP1/CCL2) Biomarker Activity (AID 2283073). The settings on record: primary human keratinocytes with fibroblasts; actives raise or lower the signal. A digest of the protocol: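 Keratinocytes and foreskin fibroblasts were co-cultured, dosed with chemical, and sampled 24 h later. MCP-1 was quantified by ELISA, and the endpoint was analyzed with bidirectional fitting using DMSO as negative control.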

Read-out in experiment [12]: Matrix Metallopeptidase 9 (MMP9), MMP9 (gene 4318)
Nature of the experiment: BSK_KF3CT_MMP9: BioMAP Diversity Plus: KF3CT Assay for Matrix Metallopeptidase 9 (MMP9) Biomarker Activity (AID 2283074).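 On AC50: MMP9 protein level quantified by ELISA in the co-culture.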 The settings on record: primary human keratinocytes with fibroblasts; actives raise or lower the signal. An outline of the steps:
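ELISA read-out of MMP-9 at 24 h post-dosing in a co-culture of human skin keratinocytes and foreskin fibroblasts. Gain or loss of signal was fitted in both directions against DMSO.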

Read-out in experiment [13]: urokinase plasminogen activator (uPA), PLAU (gene 5328)
Nature of the experiment: BSK_KF3CT_uPA: BioMAP Diversity Plus: KF3CT Assay for urokinase plasminogen activator (uPA) Biomarker Activity (AID 2283075). The conditions noted are these: primary human keratinocytes with fibroblasts; actives raise or lower the signal. A digest of the protocol:
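Skin co-culture (keratinocytes + foreskin fibroblasts), human primary; 24 h post-dose; uPA by ELISA; gain/loss fit vs DMSO baseline.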

Read-out in the next experiment: CD40, CD40 (gene 958)
Nature of the experiment: BSK_LPS_CD40: BioMAP Diversity Plus: LPS Assay for CD40 Biomarker Activity (AID 2283076). The settings on record: primary human HUVEC with PBMC; actives raise or lower the signal. An outline of the steps: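 CD40 signal, measured by ELISA, is fitted in both directions relative to DMSO vehicle. The system is an LPS-driven human vascular primary co-culture of endothelial cells and PBMC, sampled 24 h after compound addition.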

Read-out in experiment [14]: E-selectin (Homo sapiens) (UniProt P16581)
Nature of the experiment: BSK_LPS_Eselectin: BioMAP Diversity Plus: LPS Assay for Eselectin Biomarker Activity (AID 2283077). The settings on record: primary human HUVEC with PBMC; actives raise or lower the signal. A digest of the protocol: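 Signal of E-selectin, detected by ELISA, served as the endpoint; cells were umbilical vein endothelium with PBMC, read 24 h after treatment. DMSO defined baseline, and both increases and decreases were fitted.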

Read-out in experiment [15]: Interleukin-8 (IL8), CXCL8 (gene 3576)
Nature of the experiment: BSK_LPS_IL8: BioMAP Diversity Plus: LPS Assay for Interleukin-8 (IL8) Biomarker Activity (AID 2283078). The settings on record: primary human HUVEC with PBMC; actives raise or lower the signal. An outline of the steps: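 Endothelial cells and PBMC from human donors are co-cultured, treated with chemicals and LPS, then assayed for IL-8 by ELISA after 24 h. Parallel SRB staining (0.1% SRB after 10% TCA fixation, 560 nm) flags cytotoxicity.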

A short description of experiment [16]: BSK_LPS_SRB: Viability Assessment in the BioMAP Diversity Plus: LPS Assay (AID 2283079).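 Further: total protein by sulforhodamine B absorbance as a cytotoxicity measure; measured one day after compound addition.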 The settings on record: primary human HUVEC with PBMC. An outline of the steps: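 Overt cytotoxicity was gauged by sulforhodamine B total-protein staining in a primary human vascular endothelial and mononuclear cell co-culture 24 h post-dosing. Activity was fitted in both directions relative to DMSO.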

Read-out in experiment [17]: Interleukin-1 alpha (IL1a), IL1A (gene 3552)
Nature of the experiment: BSK_LPS_IL1a: BioMAP Diversity Plus: LPS Assay for Interleukin-1 alpha (IL1a) Biomarker Activity (AID 2283080). The settings on record: primary human HUVEC with PBMC; actives raise or lower the signal. A digest of the protocol: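 Measured: IL-1 alpha via ELISA at 24 h in LPS-activated human umbilical vein endothelium–PBMC co-culture. Baseline: DMSO, bidirectional fitting.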

Read-out in experiment [18]: Monocyte Chemoattractant Protein-1 (MCP1), CCL2 (gene 6347)
As to the kind of experiment: BSK_LPS_MCP1: BioMAP Diversity Plus: LPS Assay for Monocyte Chemoattractant Protein-1 (MCP1) Biomarker Activity (AID 2283081). The conditions noted are these: primary human HUVEC with PBMC; actives raise or lower the signal. An outline of the steps: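 LPS-stimulated HUVEC/PBMC co-culture; chemical, 24 h; MCP-1 by ELISA; bidirectional fit vs DMSO; cytotoxicity via SRB (0.1% stain, 10% TCA fix, 560 nm) in parallel wells.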

Read-out in experiment [19]: Plasminogen activator inhibitor-1 (PAI1), SERPINE1 (gene 5054)
Nature of the experiment: BSK_hDFCGF_PAI1: BioMAP Diversity Plus: hDFCGF Assay for Plasminogen activator inhibitor-1 (PAI1) Biomarker Activity (AID 2283066). The settings on record: primary human foreskin fibroblasts; actives raise or lower the signal. A digest of the protocol: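 Human skin fibroblast cultures receive chemical for 24 h before PAI-1 is measured by ELISA; signal changes are fitted bidirectionally against DMSO-treated wells.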

Calls of active or inactive are those of the source. How the source made its calls: active means hit-call score of the fitted dose curve at least 0.9, where 1 is the maximum; inactive means score below 0.9.

Chain of E-selectin (Homo sapiens) (P16581 whole entry, looked up): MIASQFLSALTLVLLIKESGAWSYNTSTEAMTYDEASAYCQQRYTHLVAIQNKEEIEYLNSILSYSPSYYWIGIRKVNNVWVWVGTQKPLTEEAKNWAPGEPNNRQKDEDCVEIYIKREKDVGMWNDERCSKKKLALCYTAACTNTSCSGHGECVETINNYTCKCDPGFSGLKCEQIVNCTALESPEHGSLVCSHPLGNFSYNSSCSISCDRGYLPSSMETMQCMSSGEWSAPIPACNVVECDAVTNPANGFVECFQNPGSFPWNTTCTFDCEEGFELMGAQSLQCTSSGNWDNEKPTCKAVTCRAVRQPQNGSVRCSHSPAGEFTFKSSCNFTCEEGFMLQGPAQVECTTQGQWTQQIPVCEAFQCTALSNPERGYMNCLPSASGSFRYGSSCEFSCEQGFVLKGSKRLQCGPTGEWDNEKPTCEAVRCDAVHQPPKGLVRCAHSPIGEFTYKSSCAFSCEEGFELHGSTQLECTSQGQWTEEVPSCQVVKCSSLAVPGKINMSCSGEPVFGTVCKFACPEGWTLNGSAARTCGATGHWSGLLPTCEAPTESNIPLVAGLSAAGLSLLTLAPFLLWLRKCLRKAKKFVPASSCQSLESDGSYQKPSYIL

Consider `Cn1cc(-c2ccccc2)c(=O)c(-c2cccc(C(F)(F)F)c2)c1`, for which the result in [1], in experiment [2], in experiment [3], in experiment [4], in [5] and in experiment [6] was inactive. The outcome in experiment [7], in [8], in experiment [9], in [10], in [11] and in experiment [12] was inactive. The outcome in experiment [13] was “inactive”; with CD40, CD40 (gene 958), “inactive”; in experiment [14] it was “inactive”; in experiment [15] it was “inactive”; in experiment [16], “inactive”; in experiment [17] it was “inactive”. Further, in [18], the outcome was inactive.
One may read the AC50 as the concentration at which the activity in the assay is half-maximal. With `ClC1=C(Cl)[C@]2(Cl)[C@H]3[C@H]([C@@H]4C=C[C@H]3C4)[C@@]1(Cl)C2(Cl)Cl`, the AC50 in experiment [2] is 16.4 µM (active); in experiment [3], 29.9 µM (active); in experiment [4] it was 10.1 µM (active); in [19] it was 10.7 µM (active); in experiment [5] it was 15.5 µM (active); in experiment [6] it was 14.5 µM (active). For the same molecule, the AC50 in [7] was 30.6 µM (active); in [9] it was 20 µM (active); in experiment [10], 22.4 µM (active); in experiment [11], 22.3 µM (active); in experiment [12], 11.6 µM (active); in experiment [13], 28.7 µM (active). In addition, the AC50 with CD40, CD40 (gene 958) was 32.1 µM (active); in experiment [14] it was 33.5 µM (active); in [15] it was 33.8 µM (active); in experiment [16], 30.5 µM (active); in [17] it was 28.9 µM (active).
With `C[C@]12C=CC3=C4CCC(=O)C=C4CC[C@H]3[C@@H]1CC[C@@H]2O`, the outcome in [1], in [2], in experiment [3], in experiment [5], in experiment [6] and in [7] was inactive. Besides, the result in experiment [8], in [9], in [10], in [11], in experiment [12] and in experiment [13] was inactive. Also, the outcome in experiment [15], in [16], in experiment [17] and in experiment [18] was inactive. Further, the AC50 is 27.7 µM (active) in experiment [4]; 20 µM (active) with CD40, CD40 (gene 958); 4.37 µM (active) in experiment [14].
Take `OCCCl`: the outcome in experiment [1], in experiment [2], in [3], in [4], in experiment [5] and in experiment [6] was inactive. The result in [7], in experiment [8], in experiment [9], in experiment [10], in [11] and in experiment [12] was inactive. Besides, the outcome was “inactive” in [13]; “inactive” with CD40, CD40 (gene 958); “inactive” in experiment [14]; “inactive” in [15]; “inactive” in experiment [16]; “inactive” in [17]. Besides, the result in experiment [18] was inactive.
